Results reported in PubChem BioAssay AID1851 (National Center for Advancing Translational Sciences (NCATS), 2009).
Out of some 16,000 compounds screened, about 4,000 (25%) were called active. Inconclusive results (about 26%) are left out. Calls come from the whole dose curve; as a rule, active = well fitted curve in the direction sought with a large enough effect; inconclusive = small, poorly fitted or top-dose-only effect, or effect the other way; inactive = no such curve, though single readings can be large or run the other way. These entries were drawn from the full list.

target: Cytochrome P450 2C9 (Homo sapiens) (UniProt P11712); experiment: Cytochrome panel assay with activity outcomes; conditions: recombinant CYP, pro-luciferin dealkylation, luminescence, p450-cyp2c9; series mostly up to 57.1 µM
% is set by controls: 0 for no effect and ±100 for the full control effect.

Cytochrome P450 2C9 (Homo sapiens), sequence (P11712 whole entry, looked up): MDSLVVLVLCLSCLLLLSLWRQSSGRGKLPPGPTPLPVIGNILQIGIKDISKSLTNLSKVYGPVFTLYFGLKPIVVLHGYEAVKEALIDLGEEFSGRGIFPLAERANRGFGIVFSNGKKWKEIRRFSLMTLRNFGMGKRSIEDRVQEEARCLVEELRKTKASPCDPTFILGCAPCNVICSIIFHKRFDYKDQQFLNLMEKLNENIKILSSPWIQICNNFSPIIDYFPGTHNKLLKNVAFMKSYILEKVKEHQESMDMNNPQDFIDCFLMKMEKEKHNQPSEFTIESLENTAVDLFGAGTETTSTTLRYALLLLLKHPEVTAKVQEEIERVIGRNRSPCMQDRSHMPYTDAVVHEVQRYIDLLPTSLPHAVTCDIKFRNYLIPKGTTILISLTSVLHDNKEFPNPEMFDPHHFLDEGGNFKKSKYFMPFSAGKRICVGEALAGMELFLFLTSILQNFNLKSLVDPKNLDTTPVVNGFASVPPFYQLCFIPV

| Compound | AC50 | activity, negative = inhibition |
| --- | --- | --- |
| CCNc1ncc2nc(-c3ccc(F)cc3)c(=O)n(-c3ccc(OC)cc3)c2n1 | inactive |  |
| CCOC(=O)c1cc2c(C(F)(F)F)cc(-c3ccccc3)nc2o1 | 2.24 µM (active) |  |
| COc1ccccc1CNc1ccnc(-c2cccc(C#N)c2)n1 |  | -24.8% [at 2.29 µM] (inactive) |
| NNC(=O)CCc1ccc2ccc3ccccc3c2c1 | 1.58 µM (active) |  |
| CSC1(SC2=NCCN2)SC2(NCCN2)S1 |  | -10.8% [at 11.4 µM] (inactive) |
| Cn1cccc1C(=O)N1CCC2(CCCN(C(c3ccccc3)c3ccccc3)C2)CC1 | 12.6 µM (active) |  |
| O=C(O)[C@H]1CN(CCCP(=O)(O)O)CCN1 | inactive |  |
| Cn1c(=O)c2[nH]c(CCCc3ccc([N+](=O)[O-])cc3)nc2n(C)c1=O |  | 1.93% [at 11.4 µM] (inactive) |
| O=C(O)CSCNC(=O)CC12CC3CC(CC(C3)C1)C2 | inactive |  |
| COCC(=O)N1CCN(c2ccc([N+](=O)[O-])cc2)CC1 | inactive |  |
| N=C1/C(=C\c2ccc(SCc3ccco3)o2)C(=O)N=C2SC=NN12 | 0.447 µM (active) |  |
| Nc1ccn([C@H]2O[C@H](CO)[C@@H]3[O][Sn]([c]4ccccc4)([c]4ccccc4)[O][C@H]32)c(=O)n1 |  | 24.8% [at 11.4 µM] (inactive) |
| Cc1c(CCO)c(=O)n(-c2ccccc2)n1S(=O)(=O)c1c(Cl)cc(Cl)cc1Cl | 5.01 µM (active) |  |
| CC(=O)C1=C(O)C=C(c2ccco2)CC1c1ccco1 (stereo unspecified) | 7.94 µM (active) |  |
| O=C1[C@H]2CCn3c(=O)n(-c4ccccc4)c(=O)n3[C@H]2[C@H](O)[C@H]2O[C@@H]12 |  | -4.73% [at 11.4 µM] (inactive) |
| C=CCc1cccc(C2Nc3ccccc3C(=O)N2O)c1O (stereo unspecified) | 5.01 µM (active) |  |
| O=C(CN1CCc2ccccc21)NC(=O)NCc1ccco1 | 15.8 µM (active) |  |
| O=C(CSC1CC(=O)N(CC(c2ccccc2)c2ccccc2)C1=O)Nc1ccc(Cl)cc1 (stereo unspecified) | 3.98 µM (active) |  |
| OC[C@@H]1NC[C@@H](O)[C@H]1O | inactive |  |
| O=C(O)CN(CCN(CC(=O)O)CC(=O)O)CC(=O)O.[Mn] |  | -0.525% [at 11.4 µM] (inactive) |
| Cc1ccc(N=Nc2c(=O)[nH]n3c(C)cc(C)nc23)cc1 | inactive |  |
| Cc1ncc([N+](=O)[O-])n1CCO | inactive |  |
| C(/C=C\c1ccccc1)=Nc1ccc2c(c1)Cc1ccccc1-2 |  | -24.1% [at 11.4 µM] (inactive) |

| Compound | AC50 | activity, negative = inhibition |
| --- | --- | --- |
| CN(C(=O)c1c(O)c2ccccc2n(C)c1=O)c1ccccc1 | inactive |  |
| CS(=O)(=O)N1CCC2(CCN(Cc3nccs3)CC2)CC1 | inactive |  |
| NC[C@@H]1O[C@H](C23CC4CC(CC(C4)C2)C3)Cc2c1ccc(O)c2O | inactive |  |
| C[C@@]12C=CC(=O)C=C1CC[C@@H]1[C@@H]2[C@H](O)C[C@]2(C)[C@@H]1CC[C@]2(O)C(=O)CO | inactive |  |
| Cc1cc2c(nc1C)CCCN2C[C@@H](O)CN1CCN(C)CC1 |  | 29.4% [at 11.4 µM] (inactive) |
| N#C[C@H]1CN[C@H](N)N[C@@H]1N |  | -4.64% [at 11.4 µM] (inactive) |
| c1ccc2c(CN3CCN(Cc4c[nH]c5ccccc45)CC3)c[nH]c2c1 |  | -0.0395% [at 11.4 µM] (inactive) |
| Cc1cc(C)nc(NN2C(=O)/C(=C/c3ccccc3)SC2=S)n1 | inactive |  |
| C[C@H](N)CCCC(C)(C)O |  | -15.2% [at 25.6 µM] (inactive) |
| COc1ccc(-c2ccc(=O)n(CC(=O)Nc3nnc(C(C)C)s3)n2)cc1OC | 14.1 µM (active) |  |
| CCNc1ncc2nc(-c3ccc(F)cc3)c(=O)n(CCC#N)c2n1 | inactive |  |
| CCC[C@H]1C(=O)N2C(N(C)C)=Nc3ccc(C)cc3N2C1=O |  | -23.7% [at 25.6 µM] (inactive) |
| O=C(NC1CCCCC1)C1CC=CCC1C(=O)OCC(Cl)=C(Cl)Cl (stereo unspecified) | 1.41 µM (active) |  |
| O=C(c1cc(C(F)(F)F)cc(C(F)(F)F)c1)N1CCC2(CC1)CN(Cc1ccncc1)C2 | 10 µM (active) |  |
| Cc1ccc(CSc2nnc(-c3ccncc3)n2CC2CCCO2)cc1 (stereo unspecified) | 15.8 µM (active) |  |
| O=c1cnc2cnc(Oc3cccc(Cl)c3)nc2n1C1CC1 | 6.31 µM (active) |  |
| Cc1ccccc1N1C(=O)c2cc(S(N)(=O)=O)c(Cl)cc2N[C@H]1C |  | -17.8% [at 25.6 µM] (inactive) |
| c1ccc2c(N3CCNCC3)nc(-c3ccc4c(c3)OCO4)nc2c1 |  | 12.6% [at 2.29 µM] (inactive) |
| CCN(CC)C(=O)CSc1nc2ccc(NC(=O)CSc3nnc(COc4ccccc4C)n3C)cc2s1 | 1.58 µM (active) |  |
| CCOC(=O)C(NC(C)=O)C(=O)O (stereo unspecified) | inactive |  |
| CCOC(=O)CC(Nc1nc(N2CCOCC2)nc(N2CCOCC2)n1)c1ccccc1Cl (stereo unspecified) | 4.47 µM (active) |  |
| NC1CCN(c2cccc(Cl)n2)CC1 | inactive |  |
| CN(C)C(=O)c1ccc(-c2nccc(Nc3ccc(F)cc3)n2)cc1 |  | -2.83% [at 2.29 µM] (inactive) |

| Compound | AC50 | activity, negative = inhibition |
| --- | --- | --- |
| COc1cnc(-c2ccccn2)nc1Oc1ccc(Cl)c2ccccc12 | 12.6 µM (active) |  |
| CCCCCCc1c(C[C@H](N)C(=O)O)o[nH]c1=O | inactive |  |
| COc1ccc(CSc2nnnn2C)cc1[N+](=O)[O-] | inactive |  |
| COc1cccc(/C=c2/s/c(=C(\C#N)C(=O)N3CCOCC3)n(-c3ccccc3)c2=O)c1 | inactive |  |
| COc1ccccc1N1CCN(CCCCN2C(=O)c3ccccc3C2=O)CC1 | inactive |  |
| Cc1nc(N/N=C/c2ccccc2)nc(N(C)c2ccccc2)c1[N+](=O)[O-] | inactive |  |
| N=c1nc(N2CCCCC2)cc(N)n1O | inactive |  |
| N[C@@H](C(=O)O)c1ccc(C(=O)O)cc1 | inactive |  |
| Cn1c(=O)c(-c2cc(F)cc(F)c2)nc2cnc(N3CCOCC3)nc21 | inactive |  |
| CC(=O)Nc1ccc(N2C(=O)CSC2c2c(F)cccc2Cl)cc1 (stereo unspecified) | 10 µM (active) |  |
| COc1ccc(N2C(=O)CCC(C(=O)O)C2c2ccc(F)cc2)cc1 (stereo unspecified) | inactive |  |
| O=C(O)CCSC1=NCCN1 |  | 2.01% [at 11.4 µM] (inactive) |
| O=C(Oc1ccccc1)N1CCC2(CC1)CN(c1ccncc1)C2 | 3.16 µM (active) |  |
| NC(=NCc1ccc(Cl)c(Cl)c1)NC(=O)c1nc(Cl)c(N)nc1N | inactive |  |
| COc1ccc(NC(=O)N2CC3(CCN(C(=O)c4ccco4)CC3)C2)cc1 | inactive |  |
| O=C(O)CSc1cc(C(F)(F)F)nc(-c2ccccn2)n1 | inactive |  |
| CC(C)Oc1ccc2ccccc2c1C=O | 10 µM (active) |  |
| COc1ccc(O[C@H]2C=C[C@@H](c3ccccc3)O[C@H]2COC(=O)CC/C(C)=N/O[C@@H]2O[C@H](COC(C)=O)[C@H](OC(C)=O)[C@H](OC(C)=O)[C@H]2OC(C)=O)cc1 |  | -25.6% [at 11.4 µM] (inactive) |
| C/C=C\C(=O)N(CC)c1ccccc1C | inactive |  |
| CCOC(=O)c1cnn(-c2cc(Oc3ccccc3)ncn2)c1N | inactive |  |
| CN(C)c1ccccc1CN1CCCN(Cc2ccccc2N(C)C)C1c1ccncc1 |  | -12% [at 11.4 µM] (inactive) |
| CCc1cc2c(Sc3nc4ccccc4s3)ncnc2s1 | 11.2 µM (active) |  |
| N[C@@H](Cc1[nH]nc2ccccc12)C(=O)O |  | 7.77% [at 11.4 µM] (inactive) |

| Compound | AC50 | activity, negative = inhibition |
| --- | --- | --- |
| Cc1cc(C)n2nc(SCC(=O)N/N=C/c3ccccc3F)nc2n1 | inactive |  |
| COC(=O)N1CCC2(CC1)CN(c1ccccc1)C2 | inactive |  |
| CC(C)(C)C(=O)OCOC(=O)[C@@H]1N2C(=O)[C@@H](NC(=O)[C@H](N)c3ccccc3)[C@H]2SC1(C)C | inactive |  |
| CS(=O)(=O)N1CCC2(CCCN(C(=O)Nc3cccc(C#N)c3)C2)CC1 | inactive |  |
| CCc1c(C)c(C#N)c2nc3ccccc3n2c1N1CCN(c2cc(C)ccn2)CC1 | 1.26 µM (active) |  |
| COc1cc2c3cc1Oc1c(OC)c(OC)cc4c1[C@@H](Cc1ccc(O)c(c1)Oc1ccc(cc1)C[C@@H]3N(C)CC2)CN(C)C4 |  | -25.3% [at 11.4 µM] (inactive) |
| CCCNC(=O)OC[C@@H]1O[C@H](CCO/N=C(\C)CCN2CCCc3nc(C)c(C)cc32)C=C[C@@H]1Oc1ccc(OC)cc1 |  | -26.6% [at 11.4 µM] (inactive) |
| CCOC(=O)C1=C(O)C(=O)N(Cc2ccccc2)C1 | 3.98 µM (active) |  |
| N#Cc1c(NC(=O)C(F)(F)F)sc2c3c(=O)c4ccccc4c(=O)c=3oc3ccccc3c12 | 0.0501 µM (active) |  |
| Nc1nc2c(c(=O)[nH]1)CN(c1ccc(S(N)(=O)=O)cc1)CN2 |  | 7.1% [at 11.4 µM] (inactive) |
| OC1CC2CC[C@H](C1)N2CCCN1c2ccccc2Sc2ccc(Cl)cc21 (stereo partly specified) |  | 8.65% [at 11.4 µM] (inactive) |
| COCCn1c(=O)c(-c2cn(C)c3ccccc23)nc2cnc(OCc3ccccc3)nc21 | inactive |  |
| Cc1nccn1C[C@@H]1CCc2c(c3ccccc3n2C)C1=O | inactive |  |
| CC(CC(=O)Nc1ccc(Cl)c([N+](=O)[O-])c1)c1ccccc1 (stereo unspecified) | 14.1 µM (active) |  |
| O=C(O)[C@H]1CCCNC1 | inactive |  |
| Cc1nn(Cc2ccc(Cl)cc2)c(C)c1NC(=O)CSc1nc2c(c(C(F)(F)F)n1)CCc1ccccc1-2 | 1.41 µM (active) |  |
| O=C1CCCN1c1ccc(S(=O)(=O)Oc2cccc(Cl)c2)cc1[N+](=O)[O-] | 11.2 µM (active) |  |
| CN(C)Cc1ccccc1-c1cncnc1NCc1cccnc1 |  | 11.6% [at 2.29 µM] (inactive) |
| Cc1cccc(C)c1NC(=O)[C@H](C)N | inactive |  |
| C=C(NC(=O)C(=C)NC(=O)c1csc(C2=N[C@@H]3c4csc(n4)[C@@H]4NC(=O)c5csc(n5)[C@@H]([C@](C)(O)[C@H](C)O)NC(=O)[C@@H]5CSC(=N5)/C(=C/C)NC(=O)[C@@H]([C@H](C)O)NC(=O)c5csc(n5)[C@]3(CC2)NC(=O)[C@@H](C)NC(=O)C(=C)NC(=O)[C@@H](C)NC(=O)[C@@H]([C@@H](C)CC)N[C@H]2C=Cc3c([C@H](C)O)cc(nc3[C@@H]2O)C(=O)O[C@H]4C)n1)C(N)=O | inactive |  |
| CCNc1ncc2nc(C)c(=O)n(C[C@H]3CCCO3)c2n1 | inactive |  |
| COC(=O)[C@@]1(Cc2ccccc2)[C@H]2c3cc(C(=O)N4CCCC4)n(CCN4CNCC4=O)c3C[C@H]2CN1C(=O)c1ccccc1 | 2 µM (active) |  |
